Tb PYK inh: qHTS of Trypanosoma Brucei Inhibitors | pyruvate kinase (Trypanosoma brucei), Q57TT1 | TbPYK enzyme, Kinase-Glo Plus ATP luminescence, 45 min | Potency, µM (highest dose often 76.8 µM), for inactives: top-dose activity, negative = inhibition, actives largely listed as inhibitors | 0.12% of 410,000 active | AID 624173, 2012; also: potency is read from the fitted curve at half-maximal effect; % is scaled to controls: 0 for no effect and ±100 for the full control effect; nearly all actives have a fitted effect of over 50% in size
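Luminescent Kinase-Glo Plus end-point after 45 min room-temperature reaction of T. brucei pyruvate kinase started with 130 uM ADP (final). Buffer TEA 50 mM pH 7.2 with KCl, MgCl2, BSA, Tween-20; titration-based qHTS with fitted concentration-effect curves.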
Shiga inhibitor: A qHTS for Small Molecule Inhibitors of Shiga Toxin | 9.2% of 290,000 active | AID 2315, 2010 | inhibition, % at 38.7 µM | Vero cells, Shiga toxin protein synthesis inhibition reporter; in the data active = inhibition mostly above about 28%, no sharp cut-off; inactive = mostly below about 43%; also: 0% is about no effect
Cycloheximide cs: Cycloheximide Counterscreen for Small Molecule Inhibitors of Shiga Toxin. cell reporter, cycloheximide protein synthesis inhibition counterscreen. 12% of 300,000 active. max response, %. AID 2314, 2010; in the data active = max response mostly above about 13%, no sharp cut-off; inactive = mostly below about 14%; also: read at 38.3 µM for the half of the compounds with a filed dose; 0% is about no effect
Giardia FBPA inh: qHTS Assay for Inhibitors of Fructose-1,6-bisphosphate Aldolase from Giardia Lamblia; A8B2U2; purified Giardia FBPA; Potency, µM (titrated, usually from 59.6 µM), without a hit: at the highest dose activity, negative = inhibition, most hits filed as inhibitors; 0.71% of 290,000 active; AID 2451, 2010; also: potency is read from the fitted curve at half-maximal effect; % is scaled to controls: 0 for no effect and ±100 for the full control effect; nearly all actives have a fitted effect of over 55% in size
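40 nM FBPA preincubated 10 min at RT with compound (up to 57.5 uM final), then substrate plus GAPDH/TPI/NAD/arsenate coupling and diaphorase/resazurin added. Fluorescence read after 20 min at RT, 525/598 nm.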
RE007 growth inh: qHTS Assay for Inhibitors of the HIV-1 protein Vpr | S. pombe RE007 Vpr strain, BacTiter-Glo ATP luminescence, 24 h | Potency, µM (series often up to 92.2 µM), inactives show at the top dose activity change, negative = less growth, most hits filed as inhibitors | 0.21% of 360,000 active | AID 651644, 2012; active = well fitted falling curve with a large enough effect; inconclusive = small, poorly fitted or top-dose-only effect; inactive = no such curve, though single readings can be large or run the other way; also: potency is read from the fitted curve at half-maximal effect; % is scaled to controls: 0 for no effect and ±100 for the full control effect; nearly all actives have a fitted effect of over 50% in size
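Fission yeast RE007 carrying one integrated HIV-1 vpr copy, seeded at OD 0.01 in PMG+AL medium with 23 nL pinned compound. Grown 24 h at 30 degrees; viability read by BacTiter-Glo luminescence after 5 min.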
LmPK inh: qHTS Assay for Inhibitors of Leishmania Mexicana Pyruvate Kinase (LmPK). purified LmPK, Kinase-Glo ATP luminescence, 1 h. Potency, µM (highest dose often 57.5 µM), inactives show at the highest dose activity change, negative = inhibition, actives largely listed as inhibitors. 0.37% of 290,000 active; also: potency is read from the fitted curve at half-maximal effect; % is scaled to controls: 0 for no effect and ±100 for the full control effect
Target sequence (Q27686 whole entry, looked up): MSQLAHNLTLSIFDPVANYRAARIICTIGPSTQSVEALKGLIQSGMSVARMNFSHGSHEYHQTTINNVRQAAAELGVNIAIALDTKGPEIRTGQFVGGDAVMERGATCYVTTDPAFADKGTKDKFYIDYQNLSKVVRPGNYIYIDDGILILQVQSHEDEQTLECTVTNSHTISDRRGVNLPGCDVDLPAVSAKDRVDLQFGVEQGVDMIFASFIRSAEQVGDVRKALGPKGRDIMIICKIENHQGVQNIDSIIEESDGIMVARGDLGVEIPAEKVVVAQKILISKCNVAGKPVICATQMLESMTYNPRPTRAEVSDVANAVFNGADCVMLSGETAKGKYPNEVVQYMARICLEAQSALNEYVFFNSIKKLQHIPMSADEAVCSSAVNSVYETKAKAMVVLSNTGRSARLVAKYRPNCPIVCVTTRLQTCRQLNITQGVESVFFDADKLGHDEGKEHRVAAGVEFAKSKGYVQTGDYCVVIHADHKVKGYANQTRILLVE
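Purified LmPK (0.1 nM) converted ADP (0.1 mM) to ATP with PEP (0.5 mM) in imidazole buffer pH 7.2 with KCl and MgCl2, 1 h at room temperature. ATP was read by Kinase-Glo luminescence; data normalized to uninhibited and no-enzyme controls.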
* hit, by the source's call; ? = inconclusive; · = no result given; [ ] = remark or other dose. The entries come from a sample that favours hits as a whole. Unless noted, calls follow the shape of the dose curve; as a rule, active = well fitted curve in the direction sought with a large enough effect; inconclusive = small, poorly fitted or top-dose-only effect, or another doubt; inactive = no such curve, though single readings can be large; an effect the other way counts as inactive or inconclusive.

SMILES	Tb PYK inh	Shiga inhibitor	Cycloheximide cs	Giardia FBPA inh	RE007 growth inh	LmPK inh
Cc1ccc(C(=O)/C=C/c2cn(CC(O)CN3CCc4ccccc43)c3ccccc23)cc1 (configuration not stated)	-6%	·	·	·	·	·
CC(C)c1nc2ccc(C(=O)NC(C)c3ccccc3)cc2o1 (configuration not stated)	-9%	·	·	·	·	·
O=C(c1nn2c(C(F)(F)F)cc(-c3cccs3)nc2c1Cl)N1CCCc2ccccc21	3%	80*	48*	-6%	12%	-1%
COc1cc([N+](=O)[O-])ccc1N/C=C/C(=O)c1cccs1	-26%	60*	27*	2%	-8%	?
Cc1cn(CCC(=O)Nc2ccccc2N2CCOCC2)c2ccccc12	-1%	75*	50*	-3%	19%	2%
CCCC(C)NC(=O)Cc1ccccc1 (configuration not stated)	-8%	10	-1	5%	-15%	3%
CC(C)c1nnc(NC(=O)c2nc(S(=O)(=O)Cc3ccc(F)cc3)ncc2Cl)s1	-4%	98*	59*	·	0%	7%
Cc1cccc(NC(=O)c2cnc3ccccn3c2=O)c1	1%	22*	31*	4%	4%	-20%
Cc1cccc(Nc2nc(N)nc(CSc3nccc(C)n3)n2)c1	-2%	49	6	0%	1%	2%
COCc1cc(/C=N\NC(=O)COc2ccccc2)ccc1OC	-2%	1	-1	1%	-4%	-1%
COc1cccc(NC(=O)C2=C(C)C(=O)OC23CCN(C(C)=O)CC3)c1	4%[15.4 µM]	·	·	·	·	·
COc1ccc(NC(=S)NC(=O)c2ccc3c(c2)OCCO3)cc1	0%	·	·	·	-6%	·
CC(CN1CCOCC1)OC(=O)c1cccc(Br)c1 (configuration not stated)	-10%	21	-2	-2%	1%	1%
COc1ccc(C/C(C)=N/NC(=S)Nc2ccccc2)cc1	-16%	86*	42	?	-3%	0%
COc1ccccc1N1CCN(C(=O)C2CCN(S(=O)(=O)c3cccs3)CC2)CC1	4%	·	·	·	·	·
COc1ccc(-c2nc(SCc3ccccc3)n(C(=O)c3ccco3)n2)cc1	8%	11	26*	-7%	-5%	0%
CC(C)C(=O)N1c2nc(C(C)C)nn2C2(CCCCC2)[C@@H]2CCCC[C@@H]21	2%	·	·	·	·	·
CCOC(=O)N1CCN(Cc2nc3cc(NC(=O)c4cccs4)ccc3n2C)CC1	-6%	-5	5	2%	-10%	-1%
CCN(CC)c1ccc(NC(=O)Nc2ccccc2)cc1	-1%	58*	48*	0%	-6%	-5%
CC(/C=C/C=C/c1ccccc1)=N/NC(=O)CNc1ccc(C)cc1	3%	32	35*	-12%	-3%	3%
CN(C)C=Nc1c(I)cc(I)c(CCC(=O)O)c1I	6%	·	·	·	·	·
Cc1ccc(C)c(-n2nnc(C(=O)Nc3ccc(Br)cc3)c2C)c1	2%	·	·	·	·	·
CCOC(=O)C1(Cc2ccc(OC)cc2)CCN(C(=O)CN2CCCCC2=O)CC1	0%	26*	17*	5%	5%	-2%
CCOc1ccc(/C=N/NC(=O)c2c(-c3ccccc3)noc2C)cc1	0%	15	-5	4%	-9%	4%
O=C(Nc1ccccc1)Nc1ccncc1	1%	57*	15	2%	-9%	-18%
SMILES	Tb PYK inh	Shiga inhibitor	Cycloheximide cs	Giardia FBPA inh	RE007 growth inh	LmPK inh
O=S(=O)(Nc1cccc(-c2ccc(N3CCOCC3)nn2)c1)c1ccc(F)c(C(F)(F)F)c1	2%	·	·	·	·	·
CC(=O)c1c(NC(=O)C(C)C)nc(C)nc1-c1ccccc1	2%	-9	-2	-20%	5%	4%
CCc1ccccc1NC(=O)Nc1cccn(Cc2ccc(F)cc2)c1=O	-3%	-5	-2	-20%	7%	4%
COc1cccc(C2NC(C(=O)O)CCC2C)c1 (configuration not stated)	·	·	·	-4%[12.9 µM]	·	·
Cc1nc(C(F)(F)F)ccc1C(=O)Nc1ccc2ccccc2n1	-1%	49*	21*	10%	-14%	4%
Nc1c(C(=O)Nc2cccc(F)c2)nnn1-c1cccc(C(F)(F)F)c1	5%	60*	18*	6%	2%	-1%
CN(C)c1ccc(C(=O)OCC(=O)NCCNC(=O)COC(=O)c2ccc(N(C)C)cc2)cc1	-7%	71*	30*	·	16%	-16%
COc1ccc(-c2cc(C(F)(F)F)n3nc(C(=O)Nc4ccccc4SC)cc3n2)cc1OC	5%	·	·	·	·	·
Nc1ccccc1C(=O)OCC(=O)N1CCc2ccccc21	3%	79*	39*	0%	-19%	-2%
COC(=O)c1c(C)[nH]c(C(=O)/C=C/c2ccccc2)c1C	-2%	89*	43*	5%	1%	1%
COc1cc(NC(=O)CC(c2cccs2)N2Cc3ccccc3C2=O)cc(OC)c1OC (configuration not stated)	-1%	·	·	·	·	·
O=C(COc1ccccc1)N/N=C/c1cc2c(cc1[N+](=O)[O-])OCO2	2%	86	23*	-6%	-7%	-1%
CCc1ccc(-c2nc(CCl)cs2)cc1	7%	90*	37*	-7%	-24%	?
O=C(NCCc1ccccc1)c1ccc2nc(-c3ccco3)c(-c3ccco3)nc2c1	?	1	-2	?	-19%	7%
CCCCNC(=O)COC(=O)c1cc(F)c(F)cc1Cl	-3%	56	-2	-2%	0%	1%
CC(O)C(O)C(O)C(O)/C=N/NC(=O)c1ccccc1 (configuration not stated)	3%	86*	38*	1%	8%	4%

High-throughput results: PubChem, National Center for Advancing Translational Sciences (NCATS)
